# Measurements from PubChem BioAssay AID651871 (Sanford-Burnham Center for Chemical Genomics, 2012).
# Several values for one entry are separate records, joined by “and”; a condition that tells them apart may be missing. Equal values may be shown once.
# System: H9c2
# Test: protection of cardiomyocytes from stress damage, SAR follow-up, cell-based, panel, H9c2 and HL-1, ATP luminescence, set 2 (AID 651871);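 also: cells exposed to stressor for 2 h before ATP readout; reference of the scale not given here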
# Conditions: H9c2/HL-1 cardiomyocytes, 2-deoxyglucose stress, with 2-deoxyglucose; run 13, at 79 µM (top of the series)
row,SMILES,activity (protection/inhibition)
1,COc1ccc2nc(-c3cc(OC)c(OC)c(OC)c3)cc(C(=O)NCC(=O)Nc3ccc(C(C)=O)cc3)c2c1,86.7%
2,COc1ccc2c(c1OC)C(=O)N1c3ccccc3C(=O)N(Cc3cccc(Cl)c3Cl)C21 (stereo not drawn),81.4% and 89.7% and -5.69%
3,CCOC(=O)c1cccc(NC(=O)CNC(=O)c2cc(-c3cc(OC)c(OC)c(OC)c3)nc3ccccc23)c1,92.9%
